Source: PubChem (National Center for Advancing Translational Sciences (NCATS))
Pf growth 96h – Primary qHTS for delayed death inhibitors of the malarial parasite plastid, 96 hour incubation; P. falciparum luciferase reporter growth, 96 h; Potency, µM (highest dose often 28.7 µM), hits mostly inhibitors; 6.9% of 320,000 active
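Two-generation exposure (96 h) targets delayed-death phenotype. Reporter parasites carrying integrated firefly luciferase, in red cells at 2% hematocrit and 0.05% parasitemia final, kept at 37 C, 5% CO2; luminescence loss indicates inhibition.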
CHX counter – Cycloheximide Counterscreen for Small Molecule Inhibitors of Shiga Toxin; cell reporter, cycloheximide protein synthesis inhibition counterscreen; max response, %; 12% of 300,000 active; AID 2314, 2010; in the data active = max response mostly above about 13%, no sharp cut-off; inactive = mostly below about 14%; note: read at 38.3 µM for the half of the compounds with a filed dose
Pf growth 48h – Primary qHTS for delayed death inhibitors of the malarial parasite plastid, 48 hour incubation | P. falciparum luciferase growth in erythrocytes, 48 h | Potency, µM (top dose mostly 28.7 µM), actives largely listed as inhibitors | 5.9% of 310,000 active | AID 504832, 2011
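Firefly luciferase activity from engineered P. falciparum reports growth; inhibitors lower the luminescent signal. Cultures contained 2% hematocrit erythrocytes at 0.1% final parasitemia.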
Shiga inhibitor – A qHTS for Small Molecule Inhibitors of Shiga Toxin. Vero cells, Shiga toxin protein synthesis inhibition reporter. AID 2315, 2010. 9.2% of 290,000 active. inhibition, % at 38.7 µM; in the data active = inhibition mostly above about 28%, no sharp cut-off; inactive = mostly below about 43%
NS1 function inh – qHTS Assay for Inhibitors of Influenza NS1 Protein Function; Potency, µM (top dose mostly 46.1 µM); AID 2326, 2010; 0.4% of 270,000 active; calls by dose curve; note: actives are rising curves; nearly all actives have a fitted effect of over 50% in size
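Compounds were scored for reversing the slow growth caused by influenza A NS1 in S. cerevisiae, measured by optical density at 600 nm. Assay medium contained 2% galactose at pH 6.0; NS1-free yeast of the same strain were the positive control.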
SARS PLP yeast – qHTS of Yeast-based Assay for SARS-CoV PLP | S. cerevisiae expressing SARS-CoV PLpro, growth rescue | Potency, µM (titrated, usually from 32.9 µM), actives largely listed as activators | 0.19% of 330,000 active | AID 485353, 2010; calls by dose curve; note: nearly all actives have a fitted effect of over 55% in size
Of the large screens only hits and unclear results are named; the others gave an inactive call. Hits are enriched below; roughly 21% of the tested compounds scored in any of these assays. Unless noted, calls come from the whole dose curve; as a rule, active = well fitted inhibition curve with a large enough effect; inconclusive = small, poorly fitted or top-dose-only effect, or another doubt; inactive = no such curve, though single readings can be large or run the other way.

O=C(Cn1ncc2c1-c1ccccc1OC2)Nc1ccc(Cl)cn1	none
C=CCNC(=O)CN1C(=O)NC(C)(c2ccc(OC)cc2)C1=O (stereo not drawn)	none
N/C(=N\NC(=O)Nc1ccccc1)c1ccccn1	CHX counter 45, Shiga inhibitor 57
Cc1cccc(NC(=O)NNC(=O)c2sccc2-n2cccc2)c1	none (no result: NS1 function inh)
c1ccc(-n2nnnc2Sc2ncnc3sc4c(c23)CCCC4)cc1	Pf growth 96h 1.7µM, Pf growth 48h inconclusive
Cc1cc(CN2CCN(CC(=O)Nc3cc(Cl)ccc3-n3cncn3)CC2)no1	Pf growth 96h 2.1µM, Pf growth 48h 2.1µM (no result: CHX counter, Shiga inhibitor, NS1 function inh)
COc1ccc(C)cc1S(=O)(=O)N1CCN(c2ccccc2)CC1	none (no result: Shiga inhibitor)
CNC(=O)c1ccc(NC(=O)Cc2ccc(S(=O)(=O)N3CCOCC3)s2)cc1	Pf growth 96h 14.7µM (no result: CHX counter, Shiga inhibitor, NS1 function inh)
Cc1cc(C)c(C#N)c(Sc2nnnn2-c2ccccc2)n1	Pf growth 96h 2.3µM
COc1cccc(CNc2cccc(C(F)(F)F)c2)c1O	Pf growth 96h inconclusive (no result: NS1 function inh)
c1ccc(-c2nc(NCC3CCCO3)c3oc4ccccc4c3n2)cc1 (stereo not drawn)	Pf growth 96h 15µM (no result: Pf growth 48h)
Cc1cccc(NC(=O)CSc2nc3[nH]ncc3c(=O)n2-c2ccccc2)c1	Pf growth 96h 7.4µM, NS1 function inh inconclusive
O=C(CCCCl)Oc1ccc2cc(-c3ccc4ccccc4n3)c(=O)oc2c1	CHX counter 20
O=C(O)c1ccc(S(=O)(=O)N2CCC(c3nc(-c4ccccc4Cl)no3)CC2)cc1	Pf growth 96h 9.28µM
O=S(=O)(Cc1ccccc1)Nc1ccc(Br)cn1	Pf growth 96h inconclusive
O=C(CSc1nc(-c2ccc(F)cc2)cc(C(F)(F)F)n1)NCc1ccco1	Pf growth 96h 2.1µM
CC(=O)c1cc(C#N)c(SCC(=O)OC(C)C)nc1C	Pf growth 96h inconclusive, CHX counter 18, Pf growth 48h inconclusive, Shiga inhibitor 26
CCCNC(=O)c1c(NC(=O)C2COc3ccccc3O2)sc2c1CCCC2 (stereo not drawn)	Pf growth 96h 10µM
O=C(CN1CCCC1)Nc1ccc(Cl)cc1C(F)(F)F	none (no result: NS1 function inh)
Cc1cccc(NC(=O)c2c(F)c(F)c(F)c(F)c2F)c1	Pf growth 96h inconclusive (no result: Pf growth 48h)
O=C(Nc1ccc(N2CCOCC2)nc1)c1ccc(F)cc1	CHX counter 41.1, Shiga inhibitor 47.9
CCOC(=O)c1ccc(S(=O)(=O)Nc2cc(S(=O)(=O)N3CCOCC3)ccc2O)cc1	none (no result: Pf growth 96h, CHX counter, Pf growth 48h, Shiga inhibitor, NS1 function inh)
Cc1ccc(NC(=O)C(=S)NCc2ccco2)cc1	CHX counter 38
C[C@@H]1[C@@H](C)N1C[C@H](O)Cn1ccnc1[N+](=O)[O-] (stereo partly drawn)	none (no result: Pf growth 96h, CHX counter, Pf growth 48h, Shiga inhibitor, SARS PLP yeast)
C#CCNC(=O)C1=C[C@H](c2cn(C(C)=O)c3ccccc23)C[C@H](OCc2ccc(CO)cc2)O1	Pf growth 96h 10µM, Pf growth 48h inconclusive
CN(C(=O)c1ccccc1OCc1ccc(Cl)cc1)c1ccccc1	Pf growth 96h inconclusive
COc1cc(/C=N/NC(=O)c2ccncc2)ccc1OC(=O)c1ccccc1Cl	none
CO[C@H]1OC2O[C@@]3(C)CC[C@H]4[C@H](C)CC[C@@H]([C@H]1C)[C@@]24OO3 (stereo partly drawn)	Pf growth 96h 0.0048µM, Pf growth 48h 0.0048µM (no result: CHX counter, Shiga inhibitor, NS1 function inh, SARS PLP yeast)
C/C(CC(=O)Nc1ccc(C)c(Cl)c1)=N\NC(=O)Cc1ccccc1	none
CCOc1ccc(C(=O)NC(=S)Nc2ncccc2C)cc1[N+](=O)[O-]	CHX counter 24.7, Shiga inhibitor 32.6, NS1 function inh inconclusive
CN(CC(=O)Nc1cccc(S(=O)(=O)N2CCCC2)c1)Cc1ccccc1	none (no result: Pf growth 96h, CHX counter, Pf growth 48h, Shiga inhibitor, NS1 function inh)
CC1(C)CC(=O)C(C(N)=NC(=O)c2ccccc2)=C(O)C1	CHX counter 39, Shiga inhibitor 70 (no result: NS1 function inh)
CCC12CN3CC(CC)(CN(C1)C3c1ccc([N+](=O)[O-])o1)C2=O (stereo not drawn)	none
CNC[C@@H]1Oc2ccc(NS(=O)(=O)c3ccc(Cl)cc3)cc2C(=O)N([C@H](C)CO)C[C@@H]1C	none (no result: Pf growth 96h, CHX counter, Pf growth 48h, Shiga inhibitor, NS1 function inh)
Cc1ccc(OC(=O)c2cccc(S(=O)(=O)N3CCN(C)CC3)c2)c(Br)c1	SARS PLP yeast inconclusive
